The assay addresses furin, P09958. The assay is described as follows: furin cleavage Z-score vs untreated control; higher = more cleavage, active = 3.5 or more, inactive = 1 or less, 8 variable residues between constant flanks. Summed up:
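Cleavage by purified furin was measured on 8-mer peptides fused to a cDNA oligonucleotide and held on magnetic beads by their N-terminus. Reactions (0.01 ml, 1:10 enzyme:substrate) ran 7.5, 15 or 30 min in 50 mM HEPES pH 7.5 with CaCl2 and NaCl. Released DNA was adapter-tagged by PCR and sequenced, with read counts giving abundance. Log counts versus furin-free reactions were lowess-adjusted and scaled by median absolute deviation to give the cleavage Z-score.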

The list shows a part of the results. How many sequences the whole screen found active is unknown.

Sequence of furin, P09958 (P09958 whole entry, the tested form may be a part): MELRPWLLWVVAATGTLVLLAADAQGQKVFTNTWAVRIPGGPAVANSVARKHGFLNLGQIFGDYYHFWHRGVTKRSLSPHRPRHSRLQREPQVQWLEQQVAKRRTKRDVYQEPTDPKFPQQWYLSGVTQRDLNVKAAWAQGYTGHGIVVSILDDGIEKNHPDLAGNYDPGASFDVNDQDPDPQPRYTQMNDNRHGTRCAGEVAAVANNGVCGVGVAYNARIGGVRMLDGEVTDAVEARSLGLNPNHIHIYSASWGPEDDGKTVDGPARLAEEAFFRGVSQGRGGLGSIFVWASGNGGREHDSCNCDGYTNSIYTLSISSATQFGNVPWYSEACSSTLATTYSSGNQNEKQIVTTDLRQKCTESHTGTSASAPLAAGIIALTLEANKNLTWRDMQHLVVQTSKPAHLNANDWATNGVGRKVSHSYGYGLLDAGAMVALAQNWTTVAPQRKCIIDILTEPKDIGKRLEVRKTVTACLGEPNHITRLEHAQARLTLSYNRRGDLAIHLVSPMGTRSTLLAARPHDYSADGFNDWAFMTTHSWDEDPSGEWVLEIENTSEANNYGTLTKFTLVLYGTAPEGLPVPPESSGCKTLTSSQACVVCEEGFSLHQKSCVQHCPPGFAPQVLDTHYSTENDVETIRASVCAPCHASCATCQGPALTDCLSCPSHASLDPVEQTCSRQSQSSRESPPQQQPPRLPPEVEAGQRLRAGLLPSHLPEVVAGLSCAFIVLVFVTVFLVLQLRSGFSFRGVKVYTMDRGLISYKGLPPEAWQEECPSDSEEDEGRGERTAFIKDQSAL

CASRDRFRRSAGNASASA [FS-1282]: the “furin cleavage Z-score” value was 13 (active) (7.5 min), 12.2 (active) (15 min) and 9.49 (active) (30 min).

Take CASRSLSRRSAGNASASA [FS-1088]: the “furin cleavage Z-score” value (7.5 min) was 8.82 (active), the “furin cleavage Z-score” value (15 min) was 10.1 (active) and the “furin cleavage Z-score” value (30 min) is 7.4 (active).

Regarding CALRMFERRSAGNASASA [FS-1367], the “furin cleavage Z-score” value is 0.304 (inactive) (7.5 min), -0.351 (inactive) (15 min) and 0.543 (inactive) (30 min).

On to CAIPSGFRRSAGNASASA [FS-339], for which the “furin cleavage Z-score” value (7.5 min) was -0.371 (inactive), the “furin cleavage Z-score” value (15 min) is -1.96 (inactive) and the “furin cleavage Z-score” value (30 min) was -0.569 (inactive).

CADMMEECSQAGNASASA [HC1806]: the “furin cleavage Z-score” value is -0.946 (inactive) (7.5 min), -0.28 (inactive) (15 min) and -0.569 (inactive) (30 min).

For CAAKVLVVLLAGNASASA [HC345], the “furin cleavage Z-score” value (7.5 min) is -0.548 (inactive), the “furin cleavage Z-score” value (15 min) was -0.603 (inactive) and the “furin cleavage Z-score” value (30 min) was 0.816 (inactive).

For CATHMRQMRSAGNASASA [FS-304], the “furin cleavage Z-score” value is, setting by setting: (7.5 min) 5.44 (active); (15 min) 7.85 (active); (30 min) 7.29 (active).

Take CANEKRQRRQAGNASASA [FS-552]: the “furin cleavage Z-score” value (7.5 min) is 8.64 (active), the “furin cleavage Z-score” value (15 min) was 9.03 (active) and the “furin cleavage Z-score” value (30 min) was 8.4 (active).

For the sequence CAAKSRQMRSAGNASASA [FS-321], the “furin cleavage Z-score” value (7.5 min) is 12.3 (active), the “furin cleavage Z-score” value (15 min) is 12.5 (active) and the “furin cleavage Z-score” value (30 min) was 8.77 (active).

As to CAAKSRQRRQAGNASASA [FS-1583], the “furin cleavage Z-score” value runs as follows: (7.5 min) 9.65 (active); (15 min) 11 (active); (30 min) 7.11 (active).

Turning to CAQALPVWARAGNASASA [HC1302], the “furin cleavage Z-score” value runs as follows: (7.5 min) -0.162 (inactive); (15 min) 0.223 (inactive); (30 min) -0.716 (inactive).

Consider CAATRDGKLPAGNASASA [HC284], for which the “furin cleavage Z-score” value is 0.288 (inactive) (7.5 min), -1.04 (inactive) (15 min) and 0.353 (inactive) (30 min).

As for CATMRIVGPRAGNASASA [HC1182], the “furin cleavage Z-score” value reads like this: (7.5 min) 0.31 (inactive); (15 min) 1.38; (30 min) 0.463 (inactive).

In the case of CATTRCSGSWAGNASASA [HC1873], the “furin cleavage Z-score” value (7.5 min) is -2.28 (inactive), the “furin cleavage Z-score” value (15 min) is -0.493 (inactive) and the “furin cleavage Z-score” value (30 min) was -0.341 (inactive).

In the case of CAGCIITSLTAGNASASA [HC681], the “furin cleavage Z-score” value was -0.591 (inactive) (7.5 min), -0.913 (inactive) (15 min) and -0.483 (inactive) (30 min).

Turning to CAHEMEECSQAGNASASA [HC1795], the “furin cleavage Z-score” value runs as follows: (7.5 min) 0.638 (inactive); (15 min) -0.825 (inactive); (30 min) 0.0903 (inactive).

In the case of CAKNSRKLRGAGNASASA [FS-258], the “furin cleavage Z-score” value reads like this: (7.5 min) 0.0851 (inactive); (15 min) 1.03; (30 min) 2.96.

Consider CAEPPRPRRGAGNASASA [FS-992], for which the “furin cleavage Z-score” value (7.5 min) was -0.496 (inactive), the “furin cleavage Z-score” value (15 min) is -0.299 (inactive) and the “furin cleavage Z-score” value (30 min) was 0.0496 (inactive).

Turning to CAPGRRPRRGAGNASASA [FS-68], the “furin cleavage Z-score” value runs as follows: (7.5 min) 10.4 (active); (15 min) 9.49 (active); (30 min) 8.86 (active).

On to CAPIIRKSRGAGNASASA [FS-1472], for which the “furin cleavage Z-score” value was 10 (active) (7.5 min), 10.9 (active) (15 min) and 7.97 (active) (30 min).

In the case of CAASSRPRRGAGNASASA [FS-10], the “furin cleavage Z-score” value runs as follows: (7.5 min) 5.57 (active); (15 min) 4.59 (active); (30 min) 4.78 (active).

For CAGALRPRRGAGNASASA [FS-421], the “furin cleavage Z-score” value runs as follows: (7.5 min) 1.31; (15 min) 0.929 (inactive); (30 min) 0.673 (inactive).

Regarding CALIAFASRGAGNASASA [HC1120], the “furin cleavage Z-score” value (7.5 min) was 0.403 (inactive), the “furin cleavage Z-score” value (15 min) was -0.694 (inactive) and the “furin cleavage Z-score” value (30 min) was 0.0807 (inactive).

In the case of CAHLHQNIVDAGNASASA [HC506], the “furin cleavage Z-score” value (7.5 min) was -0.675 (inactive), the “furin cleavage Z-score” value (15 min) is -0.105 (inactive) and the “furin cleavage Z-score” value (30 min) is -1.09 (inactive).

Turning to CASPTTALVMAGNASASA [HC324], the “furin cleavage Z-score” value runs as follows: (7.5 min) 0.089 (inactive); (15 min) -0.626 (inactive); (30 min) -1.02 (inactive).

On to CARQRRAITVAGNASASA [FS-2509], for which the “furin cleavage Z-score” value (7.5 min) was 4.39 (active), the “furin cleavage Z-score” value (15 min) was 7.17 (active) and the “furin cleavage Z-score” value (30 min) is 7.22 (active).

As for CARNRRIITVAGNASASA [FS-3198], the “furin cleavage Z-score” value is, setting by setting: (7.5 min) 0.0348 (inactive); (15 min) -1.25 (inactive); (30 min) 0.314 (inactive).

As for CARQRRAFQVAGNASASA [FS-2508], the “furin cleavage Z-score” value is, setting by setting: (7.5 min) 1.92; (15 min) 4.22 (active); (30 min) 6.29 (active).

Consider CARERRYSTVAGNASASA [FS-2551], for which the “furin cleavage Z-score” value (7.5 min) was -0.101 (inactive), the “furin cleavage Z-score” value (15 min) was 1.01 and the “furin cleavage Z-score” value (30 min) was 0.281 (inactive).

Consider CARQRRLVLVAGNASASA [FS-2764], for which the “furin cleavage Z-score” value was -0.772 (inactive) (7.5 min), -0.609 (inactive) (15 min) and 1.17 (30 min).

With CARQRRARFVAGNASASA [FS-1770], the “furin cleavage Z-score” value runs as follows: (7.5 min) 6.58 (active); (15 min) 8.49 (active); (30 min) 7.14 (active).

For the sequence CARQPRVDFVAGNASASA [FS-2064], the “furin cleavage Z-score” value was -1.17 (inactive) (7.5 min), -0.264 (inactive) (15 min) and -0.469 (inactive) (30 min).

Consider CAVVCMSMSYAGNASASA [HC88], for which the “furin cleavage Z-score” value was -1.17 (inactive) (7.5 min), -0.925 (inactive) (15 min) and 0.213 (inactive) (30 min).

For the sequence CAPPSWDQMWAGNASASA [HC961], the “furin cleavage Z-score” value is, setting by setting: (7.5 min) 1.06; (15 min) -0.132 (inactive); (30 min) 1.

Regarding CAVKNGTMRIAGNASASA [HC1180], the “furin cleavage Z-score” value (7.5 min) stood at 2.3, the “furin cleavage Z-score” value (15 min) was 1.25 and the “furin cleavage Z-score” value (30 min) is 0.508 (inactive).

Take CADLYLVTRHAGNASASA [HC725]: the “furin cleavage Z-score” value is -0.523 (inactive) (7.5 min), -1.17 (inactive) (15 min) and -0.885 (inactive) (30 min).

Consider CAHELRHRRHAGNASASA [FS-170], for which the “furin cleavage Z-score” value is 11 (active) (7.5 min), 10.9 (active) (15 min) and 11 (active) (30 min).

CARFRRKRRHAGNASASA [FS-854]: the “furin cleavage Z-score” value runs as follows: (7.5 min) 9.74 (active); (15 min) 9.95 (active); (30 min) 7.32 (active).

CAAEARKNRPAGNASASA [FS-1508]: the “furin cleavage Z-score” value runs as follows: (7.5 min) -0.91 (inactive); (15 min) 0.425 (inactive); (30 min) -1.59 (inactive).

Take CADTERKRRHAGNASASA [FS-411]: the “furin cleavage Z-score” value (7.5 min) was 8.87 (active), the “furin cleavage Z-score” value (15 min) was 11 (active) and the “furin cleavage Z-score” value (30 min) was 9.59 (active).

For CAPAIASLMAAGNASASA [HC1053], the “furin cleavage Z-score” value reads like this: (7.5 min) -0.244 (inactive); (15 min) 1.04; (30 min) 0.347 (inactive).

Consider CAFVPCHRPSAGNASASA [HC2307], for which the “furin cleavage Z-score” value was -1.81 (inactive) (7.5 min), 0.496 (inactive) (15 min) and 0.113 (inactive) (30 min).

In the case of CALHEYPVGSAGNASASA [HC1236], the “furin cleavage Z-score” value (7.5 min) is -0.438 (inactive), the “furin cleavage Z-score” value (15 min) was -0.864 (inactive) and the “furin cleavage Z-score” value (30 min) is -0.00108 (inactive).

With CAEERARAKWAGNASASA [EK3], the “furin cleavage Z-score” value by setting is: (7.5 min) 0.379 (inactive); (15 min) 1.71; (30 min) -0.287 (inactive).

The values above are taken from the supplement of paper PMC3545927.
